± gives the standard deviation.
Tests used:
Conditions in all cases: modulator concentration 10 µM
[1] = test system: RAW-Dual (murine macrophage reporter line); test: NF-kB reporter (SEAP) activity fold change vs agonist alone; higher = enhanced NF-kB activity
Summary of the method: (§1)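 RAW-Dual murine macrophage reporter cells were plated at 50 000 per well in 384-well plates, pin-transferred compound to 10 μM final, and pre-incubated for 1 hour at 37 °C before a PRR agonist was added and the cells incubated overnight. NF-κB activity was read from supernatant SEAP with QUANTI-Blue at 620 nm absorbance, and IRF activity from Lucia luciferase with QUANTI-Luc by luminescence. Each signal was expressed as fold change by dividing by the mean agonist-only control on the same plate. Two replicate plates were averaged, with errors obtained by propagation.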

[2] = test system: RAW-Dual (murine macrophage reporter line); test: IRF reporter (Lucia luciferase) activity fold change vs agonist alone; higher = enhanced IRF activity
Summary of the method: as §1

[3] = test system: RAW-Dual (murine macrophage reporter line); test: viability score (confluency relative to resting cells, overnight) (fraction); higher = more viable, active = viable (0.7 or more)
Summary of the method: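 RAW-Dual macrophages in 384-well plates were incubated overnight with compound, final concentration 10 μM. Confluency images from IncuCyte were processed in IncuCyte software into two masks covering all imaged wells. The viability score is each well's confluency relative to resting cells, and a compound met the cutoff when both masks exceeded 70% of resting cells.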

[4] = agonist: CpG ODN 1826 0.5 ug/mL

Structure (SMILES) | NF-kB reporter [1, 4] | NF-kB reporter ([1]; agonist: LPS 0.1 ug/mL) | NF-kB reporter ([1]; agonist: MPLA […]) | IRF reporter ([2]; agonist: 3'3'-cGAMP 10 ug/mL) | IRF reporter ([2]; agonist: LPS 0.1 ug/mL) | IRF reporter ([2]; agonist: MPLA […]) | viability score [3]
COc1cc(Cl)cc(C=NNC(=O)c2cc(C)n[nH]2)c1O | 1.16 ± 0.09 | 0.793 ± 0.038 | 0.943 ± 0.082 | 0.785 ± 0.066 | 1.46 ± 0.088 | 1.62 ± 0.14 | 0.968 (active)
N=C(N)c1ccc(OCCCCCOc2ccc(C(=N)N)cc2)cc1.O=S(=O)(O)CCO.O=S(=O)(O)CCO | 0.243 ± 0.017 | 0.46 ± 0.037 | 0.492 ± 0.027 | 0.715 ± 0.079 | 1.18 ± 0.2 | 0.788 ± 0.16 | 0.305 (inactive)
COc1cc(OC)c(NC(=O)C2CCCN(c3ccc(-c4ccc(C)c(C)c4)nn3)C2)cc1Cl (centres undefined) | 1.04 ± 0.09 | 1.04 ± 0.081 | 0.93 ± 0.04 | 0.964 ± 0.052 | 1.09 ± 0.066 | 1 ± 0.15 | 1.01 (active)
CC(=O)Nc1ccc(NC(=S)NC(=O)C=Cc2ccc(Cl)cc2)cc1 | 1.08 ± 0.069 | 1.09 ± 0.096 | 0.946 ± 0.025 | 0.838 ± 0.089 | 0.932 ± 0.1 | 0.787 ± 0.22 | 0.991 (active)
Cn1c(=O)c2c(ncn2CC(=O)O)n(C)c1=O [Prestw-1507] | 0.918 ± 0.25 | 1.19 ± 0.12 | 1.04 ± 0.086 | 0.945 ± 0.053 | 0.96 ± 0.099 | 1.17 ± 0.15 | 0.992 (active)
CC(=O)OCCN(CCOC(C)=O)c1c(C)[nH]c(=O)[nH]c1=O | 0.864 ± 0.067 | 0.809 ± 0.079 | 0.994 ± 0.089 | 0.976 ± 0.05 | 1.52 ± 0.093 | 1.7 ± 0.17 | 1.02 (active)
O=C(Nc1ccccc1Cl)c1ccc(OCC2CCCO2)nc1 (centres undefined) | 1.17 ± 0.066 | 1.06 ± 0.12 | 0.981 ± 0.026 | 1.3 ± 0.35 | 1 ± 0.058 | 0.976 ± 0.098 | 0.999 (active)
CC(C)CC(C(=O)Nc1ccc(Cl)cc1)N1C(=O)c2ccccc2C1=O (centres undefined) | 1.01 ± 0.17 | 0.982 ± 0.085 | 0.938 ± 0.089 | 0.988 ± 0.053 | 1.15 ± 0.21 | 1.21 ± 0.2 | 0.6 (inactive)
O=C(CCC(=O)NN=Cc1ccc(O)cc1O)NN=Cc1ccc(O)cc1O | 0.934 ± 0.084 | 1.05 ± 0.067 | 0.978 ± 0.11 | 0.944 ± 0.042 | 1.52 ± 0.18 | 1.26 ± 0.13 | 0.994 (active)
OCCN(CCO)c1nc(N2CCCCC2)c2nc(N(CCO)CCO)nc(N3CCCCC3)c2n1 | 1.58 ± 0.22 | 1.39 ± 0.35 | 1.06 ± 0.07 | 0.502 ± 0.022 | 1.18 ± 0.18 | 1.28 ± 0.17 | 0.984 (active)
CC(C)c1ccc(N(CC(=O)NCCSCc2ccc(Cl)cc2)S(C)(=O)=O)cc1 | 0.597 ± 0.058 | 0.909 ± 0.076 | 0.918 ± 0.08 | 0.588 ± 0.04 | 1.14 ± 0.066 | 1.07 ± 0.13 | 1.01 (active)
C=CCc1ccc(O)c(OC)c1 | 1.05 ± 0.29 | 0.913 ± 0.095 | 1.14 ± 0.097 | 0.524 ± 0.019 | 1.05 ± 0.14 | 1.01 ± 0.12 | 0.659 (inactive)
CC/C(=C(\c1ccccc1)c1ccc(OCCN(C)C)cc1)c1ccccc1.O=C(O)CC(O)(CC(=O)O)C(=O)O | 0.808 ± 0.064 | 0.859 ± 0.053 | 1.09 ± 0.11 | 0.963 ± 0.048 | 1.32 ± 0.076 | 1.38 ± 0.12 | 1.02 (active)
NC(=O)c1ncn(C2OC(CO)C(O)C2O)c1O (centres undefined) | 0.931 ± 0.076 | 0.895 ± 0.088 | 0.917 ± 0.1 | 1.04 ± 0.037 | 1.32 ± 0.16 | 1.46 ± 0.2 | 1.01 (active)
O=C(CN(CCc1ccccc1)S(=O)(=O)c1ccc(Cl)cc1)NCc1ccccn1 | 0.824 ± 0.065 | 0.95 ± 0.049 | 0.987 ± 0.092 | 0.741 ± 0.035 | 1.45 ± 0.084 | 1.49 ± 0.16 | 1.02 (active)
Cc1cc(CNC(=O)CCc2ccc(S(C)(=O)=O)cc2)c(C)o1 | 1.24 ± 0.44 | 1.03 ± 0.084 | 1.04 ± 0.066 | 0.928 ± 0.046 | 0.97 ± 0.18 | 1 ± 0.11 | 0.999 (active)
COC(CNS(=O)(=O)Cc1ccccc1)c1ccc(Cl)s1 (centres undefined) | 0.959 ± 0.056 | 1.02 ± 0.084 | 0.922 ± 0.052 | 1.24 ± 0.1 | 1.12 ± 0.071 | 1.16 ± 0.35 | 0.639 (inactive)
COc1ccc(CNCc2ccc3ccccc3c2)c(OC)c1 | 0.163 ± 0.026 | 1.08 ± 0.09 | 1.79 ± 0.56 | 0.644 ± 0.046 | 1.74 ± 0.38 | 2.05 ± 0.59 | 0.688 (inactive)
CCN(CC)c1ccc(C=NN2C(=O)c3ccccc3C2=O)cc1 | 1.05 ± 0.088 | 1.08 ± 0.07 | 1.01 ± 0.061 | 0.827 ± 0.04 | 1.05 ± 0.1 | 1.11 ± 0.15 | 0.994 (active)
COc1cc2nccc(Oc3ccc(NC(=O)C4(C(=O)Nc5ccc(F)cc5)CC4)cc3)c2cc1OC.O=C(O)C[C@H](O)C(=O)O | 0.56 ± 0.046 | 0.51 ± 0.026 | 0.696 ± 0.019 | 0.103 ± 0.0071 | 0.317 ± 0.031 | 0.337 ± 0.027 | 0.842 (active)
Oc1ccc(Cl)cc1-c1nc2ccccc2s1 | 1.01 ± 0.084 | 0.944 ± 0.087 | 0.967 ± 0.091 | 1.09 ± 0.035 | 1.29 ± 0.16 | 1.58 ± 0.23 | 1.02 (active)
O=C(O)CC(c1ccccc1)N1C(=O)c2ccccc2C1=O (centres undefined) | 0.999 ± 0.17 | 1.04 ± 0.13 | 0.963 ± 0.11 | 0.976 ± 0.044 | 1.24 ± 0.22 | 1.3 ± 0.21 | 1 (active)
CS(=O)(=O)O.Cc1ccc(N(CC2=NCCN2)c2cccc(O)c2)cc1 | 0.981 ± 0.19 | 1.03 ± 0.34 | 0.957 ± 0.09 | 0.628 ± 0.019 | 1.09 ± 0.28 | 1.04 ± 0.08 | 1 (active)
CC#CC(=O)N1CCC[C@H]1c1nc(-c2ccc(C(=O)Nc3ccccn3)cc2)c2c(N)nccn12 | 0.946 ± 0.24 | 1.03 ± 0.077 | 0.876 ± 0.068 | 0.575 ± 0.019 | 1.02 ± 0.11 | 1.03 ± 0.15 | 0.736 (active)
Clc1ccc(C=NN2CCN(C(c3ccccc3)c3ccccc3)CC2)cc1 | 1.06 ± 0.087 | 1.02 ± 0.087 | 0.928 ± 0.025 | 1.02 ± 0.051 | 1.05 ± 0.049 | 0.962 ± 0.1 | 0.996 (active)
CC(=O)n1cc(C=C(C)[N+](=O)[O-])c2ccccc21 | 1.07 ± 0.091 | 0.607 ± 0.079 | 0.419 ± 0.055 | 0.445 ± 0.015 | 0.297 ± 0.11 | 0.183 ± 0.067 | 0.861 (active)
Br.Fc1ccc(-c2csc(Nc3ccc4c(c3)OCO4)n2)cc1 | 0.871 ± 0.076 | 0.946 ± 0.066 | 1.02 ± 0.038 | 0.315 ± 0.022 | 1.03 ± 0.076 | 1.29 ± 0.12 | 0.999 (active)

Source: the supplement of paper PMC10646978
